From PubChem BioAssay
PGK inhibitor: inhibitors of T. brucei phosphoglycerate kinase; P07378; PGK/GAPDH coupled, Kinase-Glo luminescence, 60 min; Potency, µM (highest dose often 57.5 µM), without a hit: at the top dose activity change, negative = inhibition, hits mostly inhibitors; 380,000 tested, 0.043% active; AID 602233; further: potency means the concentration at half of the fitted maximal effect; on the % scale 0 is the no-effect control and ±100 the full control effect; nearly all actives have a fitted effect of over 60% in size
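Recombinant glycosomal PGK reaction used 1,3-bisphosphoglycerate generated in-well by GAPDH (100nM final) in 100mM TEA pH 7.6, 5mM MgCl2, 0.01% Tween-20. After 60 minutes at room temperature, ATP was read by Kinase-Glo Plus luminescence end-point.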
Vif-A3F inh: Vif-A3F binding inhibition; Potency, µM (series often up to 46.1 µM), for inactives: at the highest dose activity, negative = active; 390,000 tested, 0.2% active; HeLa A3F-eYFP + Vif (tagged APOBEC3F with the HIV-1 protein that degrades it), YFP fluorescence increase; further: potency means the concentration at half of the fitted maximal effect; % of control where 0% means no effect; nearly all actives have a fitted effect of over 65% in size
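HeLa cells stably expressing A3F-eYFP plus Vif, plated and incubated overnight at 37 deg C, then exposed to compounds overnight at 37 deg C. Blocked degradation read as raised yellow fluorescence (Ex 488/Em 500-530).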
Pin1 inhibitor: blocks the human prolyl isomerase Pin1 | Q13526 | Pin1 FP peptide displacement, HiFluor488, 10 min | Potency, µM (titrated, usually from 115 µM), for inactives: at the top dose activity, negative = inhibition, usual class: inhibitors | 390,000 tested, 0.009% active; active means well fitted inhibition curve with a large enough effect in the polarisation, with a control signal flat, not every such curve was filed as active; inconclusive means small, poorly fitted or top-dose-only effect, or effect the other way, or a change in a side signal; inactive means no such curve, though single readings can be large or run the other way; the % refers to the polarisation; further: potency means the concentration at half of the fitted maximal effect; on the % scale 0 is the no-effect control and ±100 the full control effect
Target sequence (Q13526 whole entry, looked up): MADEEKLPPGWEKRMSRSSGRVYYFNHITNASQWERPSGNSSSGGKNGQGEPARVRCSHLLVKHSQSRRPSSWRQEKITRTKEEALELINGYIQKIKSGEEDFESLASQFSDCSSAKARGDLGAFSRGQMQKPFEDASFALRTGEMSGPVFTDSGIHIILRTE
Vif-APOBEC3G blk: Vif-A3G binding inhibition; Q9HC16; HeLa A3G-eYFP + Vif (tagged APOBEC3G with the HIV-1 protein that degrades it), YFP fluorescence, overnight; Potency, µM (series often up to 46.1 µM), without a hit: top-dose activity, negative = active, usual class: inhibitors; 410,000 tested, 0.076% active; AID 602310; further: potency means the concentration at half of the fitted maximal effect; on the % scale 0 is the no-effect control and ±100 the full control effect; nearly all actives have a fitted effect of over 60% in size
Target sequence (Q9HC16 whole entry, looked up): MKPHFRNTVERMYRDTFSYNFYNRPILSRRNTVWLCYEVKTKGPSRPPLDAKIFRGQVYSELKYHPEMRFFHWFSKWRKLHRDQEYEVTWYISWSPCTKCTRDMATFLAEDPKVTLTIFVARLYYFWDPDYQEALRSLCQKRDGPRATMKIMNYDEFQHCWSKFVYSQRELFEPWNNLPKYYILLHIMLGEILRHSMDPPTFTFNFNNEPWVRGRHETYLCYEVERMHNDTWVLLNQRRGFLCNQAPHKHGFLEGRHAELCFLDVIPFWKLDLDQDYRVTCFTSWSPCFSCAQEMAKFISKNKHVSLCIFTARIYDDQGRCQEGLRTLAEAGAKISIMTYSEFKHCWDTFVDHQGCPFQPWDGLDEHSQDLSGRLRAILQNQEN
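HeLa cells stably expressing Vif and C-terminally eYFP-tagged A3G, seeded overnight at 37 deg C, then exposed to compound by pintool overnight at 37 deg C. Rise in yellow fluorescence (Ex 488/Em 500-530, Acumen) marks blocked Vif-driven A3G degradation.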
mIDH1 inhibitor: blocks human mutant IDH1 R132H enzyme | O75874 | IDH1-R132H enzyme, NADPH consumption, diaphorase/resazurin fluorescence | Potency, µM (top dose mostly 76.6 µM), without a hit: top-dose activity change, negative = inhibition, actives largely listed as inhibitors | 390,000 tested, 0.093% active | AID 602179; further: potency means the concentration at half of the fitted maximal effect; on the % scale 0 is the no-effect control and ±100 the full control effect; nearly all actives have a fitted effect of over 65% in size
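IDH1-R132H (0.5 ug/mL) preincubated 30 min with compound, then NADPH (0.016 mM) and alpha-KG (2 mM) added; 80 min at RT, pH 7.5. Remaining NADPH coupled via diaphorase/resazurin to fluorescence (540/590 nm); concentration-response curves normalized to no-enzyme control.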
LDHA block: blocks human lactate dehydrogenase A; P00338; purified LDHA, NADH/diaphorase-resazurin fluorescence; hits give low values; activity change, % (values are at about 110 or 230 µM); 480,000 tested, 0.15% active; AID 1347041; in the data active means activity change below about -30%; inconclusive means mostly about -25% to -30%;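 further: plate controls were DMSO wells for no effect and wells without enzyme for full effect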
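Enzyme activity of human lactate dehydrogenase 5 (2 nM; 0.06 mM NADH, 0.2 mM pyruvate, 5 min, RT) is measured via a resazurin/diaphorase fluorescence readout of residual NADH.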
Starred values were filed as active, the others as inactive; i = inactive; u = inconclusive; x = no result given. Sampled rows, rich in hits. Any-hit rate of the full collection: about 0.49%. Unless noted, the call rests on the fitted dose curve; in most records, active means well fitted curve in the direction sought with a large enough effect; inconclusive means small, poorly fitted or top-dose-only effect, or another doubt; inactive means no such curve, though single readings can be large; an effect the other way counts as inactive or inconclusive.

SMILES	PGK inhibitor	Vif-A3F inh	Pin1 inhibitor	Vif-APOBEC3G blk	mIDH1 inhibitor	LDHA block
N#Cc1ccccc1N=Cc1cccc(Cl)c1	x	x	x	x	x	-2.8
Cc1cccc(Cl)c1OCCCn1ccnc1	5.1%	-2.6%	-9.1%	0.1%	-4.2%	-36.6*
C(=Cc1c[nH]c2ccccc12)c1ccc2ccccc2n1	-8.9%	25.1µM*	u	u	5.6%	-6.7
COCCCNC(=S)N/N=C/c1ccc(O)cc1	3.6%	0.4%	-0.8%	1.0%	-4.6%	-6.8
O=C(C[n+]1cccc2ccccc21)c1ccc(F)cc1	x	x	x	-4.3%	x	x
COc1cc(Br)c(C=O)cc1OC	x	x	x	x	x	-0.8
Cc1cccc(OCCn2c(CN3CCOCC3)nc3scc(-c4cccs4)c3c2=O)c1	x	x	x	x	x	-15.7
CS(=O)(=O)Nc1ccc(C2=NN(S(=O)(=O)c3ccccc3)C(c3cccs3)C2)cc1 (configuration not stated)	-8.3%	22.4µM*	u	u	-3.8%	1.4
O=C(OCc1ccccc1F)c1cccc(S(=O)(=O)N2CCCCC2)c1	x	x	x	x	x	2.3
COc1cccc(-c2ccc3c(N)c(C(=O)c4ccc(Br)cc4)sc3n2)c1	13.9%	7.94µM*	u	u	2.0%	-14.7
CCSc1nnc(-c2sc3nnc(-c4ccccc4)c(-c4ccccc4)c3c2N)o1	i	12.6µM*	u	3.16µM*	4.4%	6.5
C=CCn1c(SCc2nc3sc(C(=O)O)c(C)c3c(=O)[nH]2)nnc1-c1ccccc1	-11.7%	-0.4%	-1.3%	1.2%	-2.3%	1.9
COc1ccc(NC(=O)c2cccc3ccccc23)cc1	i	-0.1%	-7.0%	11.2µM*	7.2%	-0.3
O=C(NCc1ccccc1)c1cccc2c1C(=O)c1ccc(/C=C/c3ccccc3)cc1S2(=O)=O	-11.7%	10µM*	u	-30.4%	0.6%	-17.8
CCN1CCN(c2oc(-c3cccs3)nc2C#N)CC1	x	x	x	x	x	-31.2*
CC1Sc2ccc(C(=O)NCc3ccccn3)cc2NC1=O (configuration not stated)	-1.0%	12.6µM*	-10.5%	2.3%	5.3%	-9.9
O=C(O)CNS(=O)(=O)c1ccc(C(=O)/C=C/c2ccc(Cl)cc2)cc1	x	x	x	x	x	-1.7
CC(=O)NN=C(C)C	x	x	x	x	x	5.9
COC(=O)CNC(=O)c1cccc(C)c1	x	x	x	x	x	0.0
NC1(C(=O)O)Cc2ccccc2C1	x	x	x	x	x	5.7
O=C(Cc1c[nH]c2ccccc12)Nc1nc2ccc(F)cc2s1	x	x	x	x	x	-19.3
CC(C)C(C(=O)O)N1C(=O)/C(=C/C=C/c2ccco2)SC1=S (configuration not stated)	8.91µM*	-9.4%	u	-10.1%	-3.5%	14.8
O=[N+]([O-])c1ccc(N2CCN(Cc3ccccc3)CC2)s1	8.5%	u	55.0%	0.1%	-7.9%	-3.6
CSc1nsc(/C=C/Nc2ccc(F)cc2)c1C#N	-8.9%	22.4µM*	44.4%	u	22.0%	12.6
Cc1ccc(NC(=O)CN2C(=O)COc3ccc(S(=O)(=O)N4CCCC4)cc32)cc1C	10.7%	14.5%	3.9%	6.6%	-0.2%	-1.5
SMILES	PGK inhibitor	Vif-A3F inh	Pin1 inhibitor	Vif-APOBEC3G blk	mIDH1 inhibitor	LDHA block
Cc1cc(N/N=C/c2ccc(O)cc2O)nc(-c2ccccc2O)n1	i	-19.2%	-6.6%	u	39.8µM*	-0.5
C=C(C)C(=O)Nc1cccc(C2=NOC3(C2)C[C@@H](C(N)=O)N(C(=O)c2cc([N+](=O)[O-])cc([N+](=O)[O-])c2)C3)c1 (some centres not stated)	17.8µM*	-4.3%	-0.6%	2.7%	-0.3%	3.4
COc1cc(C(C)=O)ccc1OS(=O)(=O)c1ccc2c(c1)CCCC2	x	x	x	x	x	-0.3
C(=Cc1c[nH]c2ccccc12)c1nccc2ccccc12	-7.3%	8.91µM*	u	u	5.2%	14.0
Cc1ccc2[nH]c(C)c(CC(=O)NCc3ccco3)c2c1	x	x	x	x	x	15.7
CN1N=C(N)c2cn(C3OC(COP(=O)(O)O)C(O)C3O)c3ncnc1c23 (configuration not stated)	-0.5%	2.3%	u	-3.4%	0.6%	-31.9*
Cc1ccc(CNC(=O)c2cccc3c2C(=O)c2ccc(N4CCCCC4)cc2S3(=O)=O)cc1	-12.1%	22.4µM*	u	u	7.4%	-1.2
O=c1[nH]c(CN2CCN(c3ccccc3)CC2)nc2scc(-c3ccccc3)c12	i	22.4µM*	u	u	3.8%	-7.5
COc1cc2c3nnc(-c4ccc(F)cc4)c-3cn(Cc3ccccc3F)c2cc1OC	i	25.1µM*	u	u	0.1%	-0.7
CC(=O)Nc1ccc(Nc2c3c4c(cccc4n(C)c2=O)C(=O)c2ccccc2-3)cc1	-6.7%	8.91µM*	u	-12.3%	4.7%	1.7
Cc1nnc(NC(=O)C2(c3ccc(F)cc3)CCC2)s1	x	x	x	x	x	4.6
CC(C)C(C)NC(=O)CSc1ccc2ccccc2n1 (configuration not stated)	x	x	x	x	x	-32.3*
COC(=O)C1=NN(c2ccc(OC)cc2)C2C(=O)N(c3ccccc3OC)C(=O)C12 (configuration not stated)	-1.6%	14.7%	-1.6%	-0.4%	0.3%	-2.1
N#CCC(=O)N/N=C/c1ccc(Sc2nc3ccccc3s2)o1	-4.0%	-3.9%	68.2%	u	4.4%	-47.9*
CCCc1ccc(C(=O)COC(=O)c2cccc(S(C)(=O)=O)c2)cc1	x	x	x	x	x	3.4
O=C(c1ccccc1)N1N=C(c2ccccc2)CC1c1ccccc1O (configuration not stated)	-9.4%	-5.7%	2.0%	-6.2%	1.3%	-1.5
COc1cc(/C=C2/CCC/C(=C\c3cc(O)c(OC)c(Cl)c3)C2=O)cc(Cl)c1O	-12.8%	6.31µM*	14.7%	u	-14.6%	12.1
C=C(C)C(=O)Nc1cccc(C2=NOC3(C2)C[C@@H](C(N)=O)N(C(=O)c2ccc(OC)cc2)C3)c1 (some centres not stated)	2µM*	10.3%	31.6µM*	0.0%	-5.9%	-1.5
Cc1n[nH]c(C)c1NC(=O)CN1CCN(S(=O)(=O)c2ccc(C(F)(F)F)cc2)CC1	3.9%	6.0%	1.5%	-0.8%	-21.5%	-36.6*
OCCCn1c(C2CCCN2c2nc(-c3ccc(F)cc3)cs2)nc2cc(Cl)c(Cl)cc21 (configuration not stated)	-9.8%	-6.3%	25.2%	-7.7%	8.6%	2.6
CC(=O)Nc1ccc(C2=CC(=O)C[C@H](c3ccc(Cl)cc3)C2)cc1	-6.9%	22.4µM*	-2.4%	u	6.1%	1.3
CCCCCn1c(=O)[nH]c2cc(C(=O)Nc3cc(OC)cc(OC)c3)ccc2c1=O	6.1%	28.2µM*	9.2%	-1.4%	-4.8%	-5.0
O=C1CCCN1CCCNCC(=O)N1c2ccccc2Sc2ccccc21	-6.1%	-6.9%	-17.8%	0.0%	0.9%	-41.1*
O=c1cc(-c2ccccc2Cl)oc2ccc([N+](=O)[O-])c(O)c12	5.3%	7.9%	u	4.0%	-5.4%	4.5
Cc1ccc(-n2nc(-c3noc(C(=O)NCc4ccc(C)o4)n3)c(=O)n(C)c2=O)cc1	x	x	x	x	x	-8.1
